Data taken from PubChem BioAssay (EPA / NIEHS).
Inconclusive results are not listed. More than one record can exist for a structure, and the calls need not agree. Active and inactive are the calls of the source. How the source made its calls: active means hit-call score of the fitted dose curve at least 0.9, where 1 is the maximum; inconclusive means response in the unintended direction; inactive means score below 0.9. Peptide text beside a SMILES is read from it.

Test: TOX21_p53_BLA_p5_viability: Viability Assessment in the Tox21 HCT-116 p53 Agonism Beta-lactamase Assay, Phase 5 (AID 2283600)
Description: TOX21_p53_BLA_p5 is a cell-based, single-readout assay that uses HCT116, a human intestinal cell line, […] in a 1536-well plate.TOX21_p53_BLA_p5_viability is an assay readout measuring cellular ATP content and detected with CellTiter-Glo Luciferase-coupled ATP quantitation.TOX21_p53_BLA_p5_viability used a type of viability reporter where loss-of-signal activity can be used to understand changes in the cell viability. Furthermore, this assay endpoint can be referred to as a secondary readout, because this assay has produced multiple assay endpoints where this one serves a viability function. To generalize the intended target to other relatable targets, this assay endpoint is annotated to the cell cycle intended target family, where the subfamily is cytotoxicity.
Thawing Method: Place 14 mL of pre-warmed thaw medium into a 15 mL of conical tub. Remove the vial of cells to be thawed from liquid nitrogen and thaw rapidly by placing at 37C in a water bath with gentle agitation for 1-2 minutes. Decontaminate the vial by wiping with 70% ethanol before opening in a biological safety cabinet. Transfer the vial contents drop-wise into 14 mL of thaw medium in a sterile 15-mL conical tub. Centrifuge cells at 900 rpm for 4 minutes and resuspend in thaw medium. Transfer contents to the T75 tissue culture flask containing Thaw Medium and place flask in a humidified 37C/5% CO2 incubator. Switch to growth medium at first passage.Propagation Method: Aspirate medium, rinse once in DPBS, add 0.25% Trypsin/EDTA and swirl to coat the cell evenly. Add an equal volume of Growth Medium to inactivate Trypsin after 2-3 minutes incubation at 37C. Centrifuge cells at 900 rpm for 4 minutes and resuspend in growth medium. Cell should be passage or fed at least twice a week.Assay Protocol: Harvest cells from culture in growth medium and resuspend in assay medium. 2.2 Dispense 4000 cells/5 uL/well into 1536-well black/clear bottom plates using a Multidrop dispenser. After the cells were incubated at 37C for 5 hours, 23 nL of compounds dissolved in DMSO were transferred to the assay plate by a PinTool resulting in a 217-fold dilution. Incubate the plates for 16 hours at 37C, 5% CO2. Add 1 uL of 6X LiveBLAzer FRET B/G (CCF4-AM) Substrate Mixture to each well using a BioRAPTR dispenser and incubate the plates at room temperature for 2 hours. Measure fluorescence intensity at 460 and 530 nm emission and 405 nm excitation by an Envision detector. Data is expressed as the ratio of 460nm/530nm emissions. Add 4 uL of Cell-titer Glo to each well using BioRAPTR and incubate the plates at room temperature for […]. For cell viability readout that measures cytotoxicity, 4 ul/well of CellTiter-Glo reagent was added into the assay plates using a Flying Reagent Dispenser. After 30 min incubation at room temperature, the luminescence intensity in the plates was measured using a ViewLux plate reader.

| Compound | outcome | AC50 |
| --- | --- | --- |
| CC(C)(C)C1CCC(=O)CC1 | inactive |  |
| CC(C)C(=O)OCCOc1ccccc1 | inactive |  |
| COc1ccc(-c2coc3cc(O)cc(O)c3c2=O)cc1 | inactive |  |
| COCC(=O)O | inactive |  |
| CC1C(C)(C)C2=C(C(=O)CCC2)C1(C)C (stereo not given) | inactive |  |
| CCCCNC(=S)NCCCC | inactive |  |
| CC1CC(=O)CC(C)(C)C1 (stereo not given) | inactive |  |
| COc1ccc(C(=O)/C(Br)=C\C(=O)O)cc1 | inactive | 39.1 µM (active) |
| CCCCC(CC)COC(=O)/C=C/c1ccc(OC)cc1 (stereo not given) | inactive |  |
| Cc1ccc(S(=O)(=O)N=C=O)cc1 | inactive |  |
| CN(C)Cc1cc(CN(C)C)c(O)c(CN(C)C)c1 | inactive |  |
| COC(C=C(C)CCC=C(C)C)OC | inactive |  |
| CC(=O)OC1CCCCC1C(C)(C)C (stereo not given) | inactive |  |
| O=C1CCCCCCCCCCCN1 | inactive |  |
| c1ccc(Nc2cccc3ccccc23)cc1 | inactive |  |
| O=C(O)/C=C/c1ccccc1 | inactive |  |
| c1ccc2c(c1)[nH]c1ccccc12 | inactive |  |
| CC(C)(O)Cc1ccccc1 | inactive |  |
| CC(CCC(=O)O)(c1ccc(O)cc1)c1ccc(O)cc1 | inactive |  |
| CC/C=C\CCOC(=O)c1ccccc1O | inactive |  |

| Compound | outcome | AC50 |
| --- | --- | --- |
| CC(C)(C)NC(=O)[C@H]1CC[C@H]2[C@@H]3CC[C@H]4NC(=O)C=C[C@]4(C)[C@H]3CC[C@]12C | inactive |  |
| CCCCCCCCCCCC(C)=O | inactive |  |
| COC(=O)[C@H](Cc1ccccc1)NC(=O)[C@@H](N)CC(=O)O (H-Asp-Phe-OMe) | inactive |  |
| O=C(O[C@@H]1Cc2c(O)cc(O)cc2O[C@@H]1c1cc(O)c(O)c(O)c1)c1cc(O)c(O)c(O)c1 | inactive |  |
| NNS(=O)(=O)c1ccc(Oc2ccc(S(=O)(=O)NN)cc2)cc1 | inactive |  |
| O=C(C=Cc1ccccc1)OCCc1ccccc1 | inactive |  |
| CCCCNS(=O)(=O)c1ccccc1 | inactive |  |
| CC(C)c1ccc(O)c(C(C)C)c1 | inactive |  |
| C=C(C)C(=O)OCC(O)COc1ccc(C(C)(C)c2ccc(OCC(O)COC(=O)C(=C)C)cc2)cc1 (stereo not given) | inactive |  |
| O=C(OCc1ccccc1)c1ccc(O)cc1 | inactive |  |
| CC(=O)CCC=C(C)C | inactive |  |
| O=C(O)CCCC(=O)O | inactive |  |
| C=CC(C)(CCC=C(C)C)OC(=O)C=Cc1ccccc1 (stereo not given) | inactive |  |
| CO[Si](CCCS)(OC)OC | inactive |  |
| CO[Si](C)(C)OC | inactive |  |
| Cc1ccc([N+](=O)[O-])cc1N | inactive |  |
| CCCC1CCCC(=O)O1 (stereo not given) | inactive |  |
| C=C1C[C@H]2[C@@H]3C=C(C)C4=CC(=O)CC[C@]4(C)[C@H]3CC[C@]2(C)[C@@]1(OC(C)=O)C(C)=O | inactive |  |
| CCOC(=O)/C=C\C(=O)OCC | inactive |  |
